Assay outcomes (PubChem BioAssay)
RXFP1 antagonist = blocks the human relaxin receptor RXFP1 | AID 1259400 | activity change, negative = inhibition, % at 57.5 µM | HEK293-RXFP1, relaxin-stimulated cAMP HTRF, 30 min; active compounds read low | 350,000 compounds, 0.59% hits;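 active means activity change of -60% or lower, but not beyond a set lower limit; inconclusive means change between -60% and -40%, or beyond the set limit; inactive means change above -40%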; further: on the % scale 0 is the no-effect control and ±100 the full control effect
Target sequence (Q9HBX9 whole entry, looked up): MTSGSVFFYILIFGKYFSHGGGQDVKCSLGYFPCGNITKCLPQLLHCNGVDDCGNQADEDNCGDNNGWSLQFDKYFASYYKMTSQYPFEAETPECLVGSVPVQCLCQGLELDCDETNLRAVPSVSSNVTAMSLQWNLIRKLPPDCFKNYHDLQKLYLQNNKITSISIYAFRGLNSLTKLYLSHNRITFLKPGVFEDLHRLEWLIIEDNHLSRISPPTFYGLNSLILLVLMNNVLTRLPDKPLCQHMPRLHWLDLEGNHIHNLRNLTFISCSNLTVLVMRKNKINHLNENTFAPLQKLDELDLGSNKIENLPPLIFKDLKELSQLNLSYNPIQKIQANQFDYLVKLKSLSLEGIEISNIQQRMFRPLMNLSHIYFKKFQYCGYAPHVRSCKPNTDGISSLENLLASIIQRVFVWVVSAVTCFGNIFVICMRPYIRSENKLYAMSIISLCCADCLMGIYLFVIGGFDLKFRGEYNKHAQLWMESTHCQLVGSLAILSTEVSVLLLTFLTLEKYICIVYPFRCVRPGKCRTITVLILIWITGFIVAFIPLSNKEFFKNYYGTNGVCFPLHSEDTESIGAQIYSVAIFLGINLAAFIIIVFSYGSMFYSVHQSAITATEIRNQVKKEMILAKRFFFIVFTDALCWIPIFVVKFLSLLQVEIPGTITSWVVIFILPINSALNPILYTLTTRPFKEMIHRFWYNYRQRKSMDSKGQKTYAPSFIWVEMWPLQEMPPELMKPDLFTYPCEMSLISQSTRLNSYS
RXFP1 agonist = activates the human relaxin receptor RXFP1; Q9HBX9; HEK293T-RXFP1 cAMP TR-FRET, 30 min; response scale: percent of porcine relaxin response, buffer zero; Potency, µM (titrated, usually from 57.5 µM), without a hit: at the highest dose activation, most hits filed as activators; 370,000 compounds, 0.3% hits; AID 2676; active means well fitted activation curve with a large enough effect; inconclusive means small, poorly fitted or top-dose-only effect; further: potency means the concentration at half of the fitted maximal effect; on the % scale 0 is the no-effect control and ±100 the full control effect; nearly all actives have a fitted effect of over 60% in size
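HEK293 cells stably expressing RXFP1, treated 30 min at 37C with compounds plus PDE4 inhibitor Ro 20174; cAMP measured by HTRF TR-FRET. Normalized to buffer and 29 nM porcine relaxin; EC50 by Hill fit.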
gsp antagonist = antagonizes gsp, the McCune-Albright syndrome mutation. AID 624288. gsp-mutant cells, cAMP HTRF, 30 min. Potency, µM (doses to about 76.9 µM), inactives show at the highest dose activity change, negative = inhibition, hits mostly inhibitors. 340,000 compounds, 0.4% hits; calls by dose curve; cell line not stated here;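 further: intracellular cAMP measured with PDE inhibitor Ro 20-1724 present during compound exposure; potency means the concentration at half of the fitted maximal effect; on the % scale 0 is the no-effect control and ±100 the full control effect; nearly all actives have a fitted effect of over 65% in size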
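Cells in G418 medium, seeded 16-24 h, 37C; buffer exchange to DPBS + 1 mM CaCl2, 0.5 mM MgCl2, 0.05% BSA; cpds in DMSO + […] (300 uM stock), 30 min 37C; HTRF cAMP detection.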
gsp agonist = agonists of gsp mutant (McCune-Albright syndrome); gsp mutant cells, cAMP HTRF, 30 min; Potency, µM (top dose mostly 76.9 µM), inactives show at the top dose activation (cAMP increase), hits mostly activators; 340,000 compounds, 0.13% hits; AID 624287; active means well fitted activation curve with a large enough effect; inconclusive means small, poorly fitted or top-dose-only effect, or another doubt; inactive means no such curve, though single readings can be large or run the other way; cell line not stated here;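 further: phosphodiesterase inhibitor Ro 20-1724 added with compounds to block cAMP breakdown; potency means the concentration at half of the fitted maximal effect; nearly all actives have a fitted effect of over 60% in size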
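Cells in DMEM/10% FBS with G418 were pretreated with compounds in DMSO plus […] (300 uM stock) for 30 min at 37C. cAMP was measured by HTRF (cAMP-d2 plus anti-cAMP antibody-K) after 30 min at room temperature.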
Active calls of the source: *; ! = a repeat was not active; [ ] = dose if it differs, or a comment. Hits are enriched below; roughly 0.9% of the tested compounds scored in any of these assays.

Results for Cc1ccc(NC(=S)NC(=O)/C=C/c2ccco2)c(O)c1 ?
RXFP1 antagonist: -63*; RXFP1 agonist: 3%; gsp antagonist: -10%; gsp agonist: 6%

What do the screens show for `COc1ccc(CCNC(=O)C(=O)NCC(c2cccs2)S(=O)(=O)c2ccc(F)cc2)cc1` (centres undefined)?
RXFP1 agonist: 3%

Results for CCOC(=O)c1sc(NC(=O)c2ccc(Br)o2)cc1C ?
RXFP1 antagonist: -63*; RXFP1 agonist: -1%; gsp antagonist: -10%; gsp agonist: 7%

How did O=c1cc(C(F)(F)F)nc(SC/C=C/c2ccccc2)[nH]1 do in these assays?
RXFP1 antagonist: -78*; RXFP1 agonist: 1%; gsp antagonist: inconclusive; gsp agonist: -11%

Results for CCCc1ccc2oc(C(=O)NCCc3cnn(C)c3)c(C)c2c1 ?
RXFP1 antagonist: inconclusive; RXFP1 agonist: 3%; gsp antagonist: -14%; gsp agonist: -4%

Results for COc1ccc(C)c2sc(N(Cc3cccnc3)C(=O)COc3ccccc3)nc12 ?
RXFP1 antagonist: -15; RXFP1 agonist: -1%

Results for Cc1cccc(NS(=O)(=O)c2cc([N+](=O)[O-])ccc2C)n1 ?
RXFP1 antagonist: -62*; RXFP1 agonist: 4%; gsp antagonist: 8%; gsp agonist: 2%[15.4 µM]

How did N#Cc1c(N)[nH]c(=S)c(C#N)c1-c1ccccc1 do in these assays?
RXFP1 antagonist: 34; RXFP1 agonist: 30%; gsp antagonist: 20%; gsp agonist: 20µM*

What do the screens show for `CCCCNC(=O)CSc1nc2cc3c(cc2c(=O)n1CCCC(=O)NCc1ccc(OC)cc1)OCO3`?
RXFP1 antagonist: 0; RXFP1 agonist: 1%

Results for Cc1cccc(-n2nnnc2S(C)(=O)=O)c1 ?
RXFP1 antagonist: -84*; RXFP1 agonist: 0%

What do the screens show for `O=C(Nc1ccccc1O)c1ccccc1O`?
RXFP1 antagonist: 8; RXFP1 agonist: -2%; gsp antagonist: 25µM*; gsp agonist: 11%

How did CN(C)c1cc(Nc2ccc(O)cc2)c([N+](=O)[O-])c2nonc12 do in these assays?
RXFP1 antagonist: 15; RXFP1 agonist: 5%; gsp antagonist: -3%; gsp agonist: 24%

Results for CCn1c(=O)cc(SCC(=O)NCCCN2CCN(c3ccc(F)cc3)CC2)c2ccccc21 ?
RXFP1 antagonist: 38; RXFP1 agonist: 11%; gsp antagonist: -6%; gsp agonist: 22µM*

What do the screens show for `Cc1ccc2c(CNCc3cccs3)c(C(=O)O)n(Cc3ccc(F)cc3)c2c1`?
RXFP1 agonist: 8%

What do the screens show for `CCOC(=O)c1ccc(NC(=O)c2ccc(C)c(S(=O)(=O)N3CCOCC3)c2)cc1`?
RXFP1 antagonist: inconclusive; RXFP1 agonist: 1%; gsp antagonist: 28µM*; gsp agonist: 0%

How did COc1ccc(C(=O)/C=C2/C(=O)Nc3ccccc32)c(OC)c1 do in these assays?
RXFP1 antagonist: -86*; RXFP1 agonist: 6%; gsp antagonist: 4%; gsp agonist: 5%[15.4 µM]

Results for CC1=NOC(=O)/C1=C/c1ccc(-c2ccc(Cl)cc2)o1 ?
RXFP1 agonist: -3%

Results for CC1(C)N=C(N)N=C(N)N1CCCCc1ccccc1 ?
RXFP1 antagonist: -6; gsp antagonist: -11%; gsp agonist: 14µM*

How did Oc1ccccc1N=Nc1ccccc1O do in these assays?
RXFP1 antagonist: -29; RXFP1 agonist: 3%; gsp antagonist: 35µM*; gsp agonist: -7%

What do the screens show for `O=C(O)/C=C/C(=O)Nc1ccc(C2(c3ccc(NC(=O)/C=C/C(=O)O)cc3)c3ccccc3-c3ccccc32)cc1`?
RXFP1 antagonist: -61*; RXFP1 agonist: 0%; gsp antagonist: 1%; gsp agonist: -19%

What do the screens show for `CCOC(=O)c1c(C)n(-c2ccccc2)c2ccc(OC(=O)c3ccccc3NC(=O)C(C)(C)C)cc12`?
RXFP1 antagonist: -64*; RXFP1 agonist: 0%

Results for COc1ccc(N2CCN(CC(=O)c3ccc(Cl)cc3)CC2)cc1 ?
RXFP1 antagonist: -21; RXFP1 agonist: -4%; gsp antagonist: -6%; gsp agonist: 2%

Results for Cc1ccc(OCc2cc(C(=O)N(C)CCc3ccccn3)no2)cc1C ?
RXFP1 antagonist: -6; RXFP1 agonist: 2%; gsp antagonist: -3%; gsp agonist: inconclusive

What do the screens show for `O=C(c1ccc(CS(=O)Cc2ccc(Cl)cc2)o1)N1CCN(c2ccc(F)cc2)CC1` (centres undefined)?
RXFP1 antagonist: -1; RXFP1 agonist: 1%; gsp antagonist: -3%; gsp agonist: -23%

What do the screens show for `O=C(CCCl)NCc1ccccc1`?
RXFP1 antagonist: 21

Results for Clc1ccc(/C=C/c2nc3ccccc3[nH]2)cc1 ?
RXFP1 antagonist: -2; RXFP1 agonist: 10%; gsp antagonist: -16%; gsp agonist: -9%

What do the screens show for `COc1ccc(NC(=O)/C=C/c2ccc(S(=O)(=O)N3CCOCC3)cc2)cc1`?
RXFP1 antagonist: -2; RXFP1 agonist: 1%; gsp antagonist: 7%; gsp agonist: 9%

How did O=c1oc2c3c(ccc2c2ccccc12)OCN(Cc1ccccc1Cl)C3 do in these assays?
RXFP1 antagonist: 2; RXFP1 agonist: 28µM*

What do the screens show for `COc1ccc(NC(=O)c2nnn(CC(=O)Nc3cccc(C)c3C)c2N)c(OC)c1`?
RXFP1 antagonist: 2; RXFP1 agonist: 2%

How did CCN(C(=O)CSc1nc2ncccc2[nH]1)c1ccc(C(C)C)cc1 do in these assays?
RXFP1 antagonist: -8; RXFP1 agonist: 2%

How did Cc1ccc2nc(Cl)c(C3CC(c4cccs4)=NN3S(C)(=O)=O)cc2c1 (centres undefined) do in these assays?
RXFP1 antagonist: 3; RXFP1 agonist: -1%; gsp antagonist: -23%; gsp agonist: 13%

What do the screens show for `Cc1ccc(C)c(/C=C/C(=O)c2ccccc(=O)c2O)c1`?
RXFP1 antagonist: inconclusive; RXFP1 agonist: -1%; gsp antagonist: -21%; gsp agonist: -11%

How did O=C(Nc1ccccc1N1CCOCC1)c1ccccc1NS(=O)(=O)c1ccc(F)cc1 do in these assays?
RXFP1 antagonist: inconclusive; RXFP1 agonist: 2%; gsp antagonist: -8%; gsp agonist: 5%[15.4 µM]

What do the screens show for `COc1ccc(CCNc2nc(SCc3ccc(F)cc3)nc3ccccc23)cc1OC`?
RXFP1 antagonist: -29; RXFP1 agonist: 1%

What do the screens show for `Cc1cc(=O)c2c(O)c3c(O)cc(=O)c4c3c3c(cc(O)c1c23)C(C)(C)C=4O`?
RXFP1 antagonist: -10

What do the screens show for `CCCn1c(/C=C/c2ccccc2)nc2ccccc21`?
RXFP1 antagonist: -86*!; RXFP1 agonist: 11%; gsp antagonist: inconclusive; gsp agonist: 0%

How did CSc1ccc(CN2CCc3c([nH]c4ccccc34)C2)cc1 do in these assays?
RXFP1 antagonist: -34; RXFP1 agonist: 0%; gsp antagonist: 9%; gsp agonist: 7%[15.4 µM]
